This is a sample that favours compounds with a hit; in the whole collection about 6.5% have one here.
HCMV inh = human cytomegalovirus inhibition; AID 1259415; actives 4.5% (n = 410,000); activity change, negative = inhibition, % at 57.5 µM; HFF cells, HCMV-luciferase reporter, 72 h; hits give low values; in the data active = activity change below about -60%; inconclusive = no clear call, values can overlap the other calls; inactive = above about -39%
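Steps: HFFs plated, 16 h 37C; compounds added; HCMV-luciferase added to MOI 1 PFU/cell; 72 h 37C; OneGlo reagent, 5 min room temperature; luminescence read, normalized to controls.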
MARV entry inh = inhibitors of Marburg virus binding or cell entry | Marburg virus pseudotyped entry inhibition, cell reporter | Potency, µM (titrated, usually from 37.8 µM), inactives show at the highest dose activity change, negative = inhibition, most hits filed as inhibitors | actives 1.8% (n = 300,000); calls by dose curve; tested in HEK293 cells; also: potency is read from the fitted curve at half-maximal effect
FMDV antiviral = foot and mouth disease virus antiviral activity | Potency, µM (highest dose often 57.9 µM), for inactives: at the top dose activity change, negative = inhibition, hits mostly inhibitors | FMDV antiviral cell-based qHTS | actives 1.2% (n = 410,000); calls by dose curve; tested in HEK293T cells; also: read-out not given here; potency is read from the fitted curve at half-maximal effect; nearly all actives have a fitted effect of over 45% in size
VACV Venus inh = vaccinia inhibition (Venus reporter) | Vaccinia virus Venus reporter expression, fluorescence | Potency, µM (top dose mostly 36.5 µM), inactives show at the top dose activity change, negative = inhibition, usual class: inhibitors | actives 0.46% (n = 330,000) | AID 720580; calls by dose curve; tested in A549 cells; also: potency is read from the fitted curve at half-maximal effect; nearly all actives have a fitted effect of over 30% in size
Lassa entry inh = inhibitors of Lassa virus binding or cell entry; Lassa virus pseudotype entry inhibition, cell reporter; Potency, µM (series often up to 37.9 µM), for the others: at the highest dose activity change, negative = inhibition, hits mostly inhibitors; actives 1.2% (n = 300,000); calls by dose curve; tested in HEK293 cells; also: potency is read from the fitted curve at half-maximal effect; nearly all actives have a fitted effect of over 50% in size
VACV mCherry inh = inhibitors of vaccinia virus infection (mCherry reporter signal); Vaccinia virus mCherry reporter infection, fluorescence; Potency, µM (titrated, usually from 36.5 µM), without a hit: at the highest dose activity change, negative = inhibition, hits mostly inhibitors; actives 0.63% (n = 310,000); AID 720579; calls by dose curve; tested in A549 cells; also: potency is read from the fitted curve at half-maximal effect; nearly all actives have a fitted effect of over 35% in size
Starred values were filed as active, the others as inactive; i = inactive; ? = inconclusive; · = not tested or not shown; [ ] = dose if it differs, or a comment. % is scaled to controls: 0 for no effect and ±100 for the full control effect.

SMILES	HCMV inh	MARV entry inh	FMDV antiviral	VACV Venus inh	Lassa entry inh	VACV mCherry inh
CCN(CC)C(=O)Cn1cnc2sc(C(=O)N3CCN(Cc4ccc5c(c4)OCO5)CC3)c(C)c2c1=O	-97*	-21%[46.1 µM]	-25%	-3%	?	-7%
Clc1ccc(CSC(Cn2ccnc2)c2ccc(Cl)cc2Cl)cc1 (configuration not stated)	?	?	?	?	?	-2%
COc1cccc(CN(C)C(=O)c2cnn(-c3ncc4c(n3)-c3ccccc3CCC4)c2C)c1	·	·	-29%	-28%	·	?
COc1cc(N)c(Cc2nccc3cc(OC)c(OC)cc23)cc1OC	2	-15%[46.1 µM]	-26%	1%	?	?
CCN1C(=NCCCOC(C)C)N[C@H](c2ccccc2)[C@H](C(=O)OC)[C@H]1C	·	0%[14.2 µM]	·	·	?	·
CC1(C)Cc2ccccc2C(/C(=N/O)C(N)=O)=N1	62	3%	-26%	-11%	28%	-1%
CN1CCN(C(=O)CCCN2C(=O)/C(=C/c3ccccc3)SC2=S)CC1	-94*	?	-13%	-1%	?	?
CC(=O)C1CN(S(=O)(=O)c2ccc(C)cc2)C(c2ccccc2)CC1C (configuration not stated)	-60*	·	2%	-3%	·	-8%
CCn1c(SC(C)C(=O)Nc2ccc(C)cc2)nnc1-c1ccccc1 (configuration not stated)	·	·	·	-19%	·	-28%
Cc1ccc(C)c(N(C)S(=O)(=O)c2ccc3[nH]cc(C(=O)NC4CCCC4)c(=O)c3c2)c1	-75*	·	-13%	?	-6%[46.1 µM]	?
Cc1sc(NC(=O)CSC2=NCCS2)nc1-c1ccccc1	-24	?	?	-13%	?	-20%
C=CCNC(=O)C1CC1(c1cccc(C)c1)c1cccc(C)c1 (configuration not stated)	0	-25%[46.1 µM]	3%	-15%	4%	-17%
CCCOc1ccc(N2C(=O)C[C@@H](N(Cc3ccc(S(N)(=O)=O)cc3)C(=O)CC)C2=O)cc1	·	3%	·	·	·	·
CCCCNC(=O)c1ccc(NS(=O)(=O)c2ccc3[nH]c(=O)[nH]c3c2)cc1	32	11%	-8%	-1%	19%	i
Cc1cccc(N2CCN(C(=O)CC(NC(=O)c3ccccc3)c3ccccc3)CC2C)c1 (configuration not stated)	-66*	?	?	-21%	?	-19%
CCOCC(=O)Nc1c(C(=O)Nc2ccc3c(c2)OCCO3)oc2ccccc12	-96*	?	24%	-16%	?	?
CC(C)CCOc1ccc(Cn2c(=O)sc3ccccc32)cc1	4	7%[46.1 µM]	-2%	-6%	-4%[46.1 µM]	-1%
Cc1ccccc1N1CC(c2nc3ccccc3n2Cc2ccc(Br)cc2)CC1=O (configuration not stated)	-78*	4%[46.1 µM]	0%	-21%	?	-12%
Cc1c(C)n(CCCN(C)C)c2ncnc(NC3CCCCC3)c12	12	10µM*	-7%	?	?	-26%
Cc1cc(N/N=C/c2ccc(Cl)cc2Cl)nc(NCc2ccccc2)n1	-25	?	0%	?	-16%	-25%
O=C(O)CN1C(=O)/C(=C\c2cccc(OCc3ccc(F)cc3)c2)SC1=S	-12	-3%[46.1 µM]	6%	5%	16%[46.1 µM]	i
Cc1cc(C)nc(-n2nc(C)cc2Nc2ccccc2)n1	-66*	?	?	?	-27%	·
CCc1ccc(C(O)(CC)C(CN2CCOCC2)c2ccccc2)cc1 (configuration not stated)	-63*	?	?	1%	-21%	-16%
CCOC(=O)N=Nc1c(O)n(CC(=O)OC)c2ccccc12	14	5%[46.1 µM]	-5%	-12%	17%	-5%
Cc1ccc(C)c(N2CCN(CCCNC(=O)Cn3cccc3C(=O)c3ccccc3C)CC2)c1	-94*	?	?	?	?	?
SMILES	HCMV inh	MARV entry inh	FMDV antiviral	VACV Venus inh	Lassa entry inh	VACV mCherry inh
CCc1cc2c(NC(Cc3ccccc3)C(=O)O)nc(C)nc2s1 (configuration not stated)	-22	·	-1%	·	·	·
Cc1nn(S(=O)(=O)c2ccccc2)c(C)c1Sc1ccc([N+](=O)[O-])cc1	-85*	?	·	-7%	-13%	-1%
O=C(Nc1nnc(-c2ccncc2)o1)c1ccc2ccccc2c1	-95*	9%[46.1 µM]	-6%	-7%	-23%[46.1 µM]	-25%
CN(N=O)c1ccc(/C=C/c2ccnc3ccccc23)cc1	·	·	·	-22%	·	-24%
O=C(Nc1cc(SCCO)cc([N+](=O)[O-])c1)c1ccc(Br)o1	-36	?	32µM*	-14%	?	?
CCOC(=O)C1(C)C=C(Nc2ccc(O)cc2)C(=O)N1c1ccc(O)cc1 (configuration not stated)	-70*	?	-14%	-7%	-16%	i
O=C(CCCC1=NS(=O)(=O)c2ccccc2N1)N1CCN(c2ccc(Cl)cc2)CC1	-19	10%	-15%	-24%	17%	-9%
CC(=O)Nc1ccc(NC(=O)CSc2nc3ccccc3nc2N2CCCCC2)cc1	-13	21%[46.1 µM]	9%	-19%	4%	-13%
COc1ccc(-n2nnnc2S(=O)(=O)Cc2ccc(C(=O)O)cc2)cc1	-18	?	28µM*	·	-10%	·
O=C(CC1CCCC1)Nc1ccc(Cl)c(S(=O)(=O)N2CCOCC2)c1	?	?	32µM*	-26%	2.8µM*	?
CCn1c2ccccc2c2cc(NC(=O)c3cc(OC)cc(OC)c3)ccc21	-92*	?	-7%	?	?	-25%
CCOC(=O)N1CCN(S(=O)(=O)c2ccc(C(=O)NNc3nc4c(C)cc(C)cc4s3)cc2)CC1	-104*	?	-16%	?	?	10µM*
CC(C)NC(=O)N(C)C[C@H]1OCc2cn(nn2)CCCC(=O)N([C@H](C)CO)C[C@@H]1C	-3	·	·	·	·	·
Cc1c([N+](=O)[O-])cc(C(=O)N2CCOCC2)cc1[N+](=O)[O-]	0	?	-15%	-7%	5%	-4%
CC(C)c1ccc(/C=N/n2c(-c3ccccc3)n[nH]c2=S)cc1	-66*	·	3%	·	·	·
COC1CCC(OC2CC(C3(C)CCC4(CC(O)C(C)C(C(C)/C=C(\C)C(=O)C(C)CC(C)C(=O)O)O4)O3)OC3(OC(C4OC(O)(CO)C(C)CC4C)CC3C)C2C)OC1C (configuration not stated)	-98*	?	18µM*	7.9µM*	0.32µM*	6.3µM*
CC(C)CNC(=O)Cn1c(=O)c2c(ncn2CC(C)C)n(Cc2ccccc2)c1=O	-67*	-7%[46.1 µM]	18%	0%	?	0%
CN(C)c1nc2cc3c(cc2cc1CN(CC1CCCO1)C(=O)/C=C/c1cccs1)OCO3 (configuration not stated)	·	·	-18%	-6%	·	-8%
Cc1ccc(C(=O)Nc2ncc(Cc3ccccc3)s2)o1	-8	5.2µM*	-10%	·	?	·
CN1C(=O)/C(=C/c2ccc(OCc3cccc(F)c3)cc2)NC1=S	-14	?	-24%	0%	-5%	-14%
CCCC(=O)NC(c1cccs1)c1cc(Cl)c2cccnc2c1O (configuration not stated)	-114*	3.5µM*	-21%	9%	?	-20%
COc1ccc(N2CCN(c3ccc(-c4nc(-c5ccccc5C)no4)cc3[N+](=O)[O-])CC2)cc1	4	?	-13%	-12%	5%[46.1 µM]	-9%

Compound activity: PubChem BioAssay, National Center for Advancing Translational Sciences (NCATS)
